Test results from the supplement of paper PMC3334620.
The full ranking holds about 33,000 sequences; the median of “E-score (-0.5 to 0.5)” is about -0.036, and the highest 2% start at about 0.37. This is one part of a sample in which the highest values are shown more often than they occur.

What follows are sequences tested against T1, Yer064c (UniProt P40041) (assay: PBM E-score (8-mer binding enrichment) (E-score (-0.5 to 0.5)); higher = stronger / more preferred TF binding). Details: protein concentration: 200 nM; construct: GST-full length.
T1 sequence: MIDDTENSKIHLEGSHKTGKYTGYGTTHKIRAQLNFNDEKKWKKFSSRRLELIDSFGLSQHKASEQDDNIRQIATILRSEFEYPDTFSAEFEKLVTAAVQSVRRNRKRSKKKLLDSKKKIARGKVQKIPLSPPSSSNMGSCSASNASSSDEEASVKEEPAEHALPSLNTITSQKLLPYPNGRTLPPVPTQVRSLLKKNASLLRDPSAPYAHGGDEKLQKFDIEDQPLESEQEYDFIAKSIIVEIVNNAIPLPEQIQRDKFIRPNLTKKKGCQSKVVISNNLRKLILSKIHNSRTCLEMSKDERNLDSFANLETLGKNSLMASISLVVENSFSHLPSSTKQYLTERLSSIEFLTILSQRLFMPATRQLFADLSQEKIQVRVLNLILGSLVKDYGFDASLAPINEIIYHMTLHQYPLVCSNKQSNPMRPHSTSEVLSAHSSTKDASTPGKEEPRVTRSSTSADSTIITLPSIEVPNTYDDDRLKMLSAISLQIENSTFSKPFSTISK
How it was run: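 GST-tagged yeast TFs (full-length or DNA-binding domain) were made by PURExpress in vitro transcription/translation and applied at about 100-200 nM to universal all-10-mer Agilent arrays. The arrays were made double-stranded by primer extension, on fresh or once-stripped slides. Bound protein was detected with fluorescent anti-GST, and scans were normalised with masliner. Each ungapped eight-base word, pooled with its reverse complement, received an E-score (modified Wilcoxon-Mann-Whitney statistic) from the Universal PBM Analysis Suite.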

Sequence	PBM E-score
CAGAAGTC	0.293
GAGTCGCA	0.438
CTTAGTTC	0.0883
CGTATCGA	-0.111
CTTGACAA	0.113
ATTGATTA	0.286
GAGACATA	0.334
GAGAGTAA	0.0863
AAACGATG	-0.0198
GCTGGTGA	0.0962
CGTCTTAA	-0.00451
AGTCATCA	0.485
TACGACAA	0.0113
GGAAGTGA	0.0158
ACTACGAT	0.233
AGTCGCAG	0.367
CTACTGAG	0.157
AAGGACCA	-0.026
CGTCGTAC	-0.0504
AGCAGAAA	-0.0226
AGTCAACA	0.441
ATAGAGAC	0.0997
AAAGACTG	0.157
CCGGTGTA	-0.162
CGAATCAC	0.4

Sequence	PBM E-score
CACAACTG	-0.113
GGCGACTA	0.402
ACACACGG	0.0742
AGCTGTCG	-0.196
AGCACTCA	0.119
GACTCCTC	0.419
GGTCAGCA	-0.0951
CCGAGTCG	0.261
ATATCGGC	-0.169
ACTGTGAC	0.397
AATGACTA	0.487
AGGGGGGA	-0.362
CCGTATGC	-0.167
GGTACTCA	0.381
GCAATACC	-0.127
TACTATCA	0.0134
CGTGCGTC	-0.13
CAATCACA	0.346
ACGTTATA	0.0989
AATCATCA	0.463
GGACTCCA	0.176
TCGTCACA	-0.0543
ATGATTCG	0.437
CACTCTAA	0.149
ATCCACTC	-0.0532

Sequence	PBM E-score
ATAGGCAG	-0.0153
GAGATTCA	0.238
AATCAGGC	0.306
AATCACAT	0.398
AATCAAGT	0.268
CATCATGC	0.0857
ACGGGCCT	-0.363
CATAATCA	0.413
TACTTACA	-0.0596
GACGAGAC	-0.0639
GTTAATCA	0.451
CGATAGTA	0.032
CAGAGTCG	0.324
ATGAATCA	0.48
TGTCATAA	0.0821
AATAGCTA	-0.0209
AAGGGAGA	0.039
GTCACGAA	0.106
AACCCATA	0.111
ACAGAAGG	-0.0367
AAAGTGCC	-0.0752
AATTAGTC	0.446
GACTAACA	0.449
GACGACGA	0.00788
ACGACTCC	0.423

Sequence	PBM E-score
AGGACTAT	0.31
CAGTCGGC	0.122
ACCAACTG	-0.097
AGAGTCCC	0.0408
AAAAGGAT	-0.0899
GGGATTCA	0.147
CAGGAGTC	0.394
AAAACCCT	-0.047
CCCGGACG	-0.193
GAGACCAA	-0.0383
ATCATGAT	0.378
ATAAAAAA	0.112
GCTCACAA	0.0192
CGATCGTA	0.05
AAGTTTCT	0.0369
CTGACTAA	0.48
AAGCTTAA	0.0226
CTCAGATA	0.268
GGGACACA	0.0557
GTGTCGAA	-0.00343
CACTACTC	0.112
GTTAGTCA	0.49
CTTGAGTC	0.466
TACTAAAA	-0.00832
CATGACGA	0.0513

Sequence	PBM E-score
CAGAGTGG	-0.106
ACGACGAA	0.139
AACCCCAG	-0.047
CTCCGTGC	-0.156
GTGATTCA	0.474
CTAGTCTC	0.278
CAGGAGTA	0.0894
CGTTAGTA	0.0645
AAGCTTGG	-0.0782
ATAGAGTA	0.134
CACTCTCA	-0.0477
CGATGTCA	-0.0638
TGGTCACA	0.103
GTACAGGA	-0.0544
CTTGAGGC	-0.146
ACCAGCGC	-0.221
ACAATTAA	0.144
TGTTGAAA	0.0239
ATGTGGAG	0.0652
CTTTCCCC	-0.153
AACTCCAT	0.0309
GAGATTAA	0.245
TAGCCGCA	-0.0712
CACTTTCG	-0.131
GCTGACTA	0.467

Sequence	PBM E-score
GATTCTCA	0.221
CCTTCTGA	-0.0564
AACTCCCA	-0.184
TATCATAA	0.0309
ATACAAGC	-0.123
GATGAATC	0.387
AAGCGACA	-0.208
ATGTTATA	-0.0918
ACCGATCT	-0.255
AAAAGACA	-0.0266
ATCTCAGA	-0.113
GTGATTGA	0.401
AACTCATA	0.275
GACTATCC	0.404
CTTGACCA	0.0717
GGTCAAAA	0.0441
ATCCGAAT	0.0995
AACGCTCA	-0.103
GGGAGACC	-0.259
ACTGAGTA	0.28
TATAATCA	0.387
TGAGTACA	0.376
AACCAGTC	0.171
CATTCTAC	-0.179
CGATTCTA	0.0229

Sequence	PBM E-score
ACGAGTCC	0.289
ACGGAGTC	0.431
ACCGAACT	-0.0318
CGAAAAAA	0.0432
GTACTAAC	0.128
AACTCTGA	0.186
CTTGCCGC	-0.264
CGTGATAC	-0.131
CCTTAGAC	0.063
TAGAGTCA	0.469
AGACTACC	0.354
GGTCAGAC	0.0361
ACGACTAC	0.415
CAAGTCAG	0.306
CAGAAGGA	-0.151
ACTTACAT	-0.0151
CACCTTGG	-0.142
ACTCAGCG	0.269
CATCATCC	0.0788
AGGGCGAC	-0.0248
CATAGTCG	0.374
AACTCCGC	-0.0186
GCACCCCA	-0.26
CGTTGCGC	-0.22
AACGTGGC	-0.0783
